{"source": "PubChem BioAssay AID1347426", "about": "(Functional Genomics Laboratory (NCATS/FGL), 2020)", "note": "About 1,400 (4.5%) of roughly 31,000 sequences were called active. Shown is part of a subset that was picked to be rich in actives. A number with no mark means an inactive call.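 How the source made its calls: active means median seed-adjusted z-score above 1 or below -1; inactive means the rest.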"}
{"assay": "Novel Modifiers of Survival Motor Neuron (SMN) Protein: Gene Identification via Genome-wide siRNA Screen;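 further: luminescence tracks full-length SMN protein made from the SMN2 reporter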", "settings": "HEK293T SMN2-luciferase reporter, siRNA knockdown, 72 h; actives lie on both sides", "outline": "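HEK293T cells stably expressing an SMN2 splicing/cDNA-luciferase reporter were reverse-transfected with a druggable-genome siRNA library and read by luminescence at 72 hours; hits defined by MAD score above 1.0 or below -1.0.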"}
{"sequence": "GGCAGAUAUUUAAGCCUAUTT against HDAC2", "median seed-adjusted z-score": "-1.27 (active)"}
{"sequence": "CAGUUGUCCUUGUGGAUAATT against TTF1", "median seed-adjusted z-score": "1.76 (active)"}
{"sequence": "CCUUUUUGCUGGACACUGUTT against PLEKHF1", "median seed-adjusted z-score": 0.055}
{"sequence": "GCACCUCACCCAUCAAUGATT against RERE", "median seed-adjusted z-score": 0.129}
{"sequence": "CAAAGAUCAUGAUAUUCCATT against JUB", "median seed-adjusted z-score": -0.0898}
{"sequence": "GCUCCAAAUGGAGAGUGUATT against PRKCDBP", "median seed-adjusted z-score": 0.244}
{"sequence": "AUGUCACGCUGGUGCCCUATT against IFI30", "median seed-adjusted z-score": 0.401}
{"sequence": "CGCAAGGACAGAAAACCAATT against ASMT", "median seed-adjusted z-score": -0.322}
{"sequence": "CGGAUUAUCUUCUAUCUAUTT against SLC6A14", "median seed-adjusted z-score": 0}
{"sequence": "CAAUAUUCCGUACAUAGAATT against MRAS", "median seed-adjusted z-score": 0.032}
{"sequence": "CAUUCGGAGAAGUCGCAAATT against DDX59", "median seed-adjusted z-score": -0.859}
{"sequence": "CUGCAGCUUUUAUCACAAATT against SLC25A33", "median seed-adjusted z-score": -0.0252}
{"sequence": "GGCCUUCGUGUACAUCAAUTT against SUV39H1", "median seed-adjusted z-score": -0.0775}
{"sequence": "AGCUCUUUGCUACAGAUGATT against ACAD8", "median seed-adjusted z-score": "1.06 (active)"}
{"sequence": "GGCAAAAAGCUGACUGAGATT against GPD1", "median seed-adjusted z-score": 0.558}
{"sequence": "AAUGCAUUGUGAACCCAUUTT against GNGT2", "median seed-adjusted z-score": -0.289}
{"sequence": "CCACCGAUGAGAUUACCUUTT against STS", "median seed-adjusted z-score": -0.392}
{"sequence": "GAGUUCGUCGAAUCCCAAATT against SETMAR", "median seed-adjusted z-score": 0.191}
{"sequence": "GACUUGGAGUUUCAGGCAATT against XPC", "median seed-adjusted z-score": -0.564}
{"sequence": "GGACUCAGCAGGAUACAAUTT against FOXJ2", "median seed-adjusted z-score": -0.627}
{"sequence": "GCUUCUCUUUGAAUACCCATT against KCNA2", "median seed-adjusted z-score": "-1.03 (active)"}
{"sequence": "GGAUGAUUCGGAAGGUGAATT against ZNF467", "median seed-adjusted z-score": 0}
{"sequence": "AUAUAUUGCUUGGAGAUGATT against STK16", "median seed-adjusted z-score": 0.113}
{"sequence": "CCUUGAUCAUCGACAUUCUTT against GIT1", "median seed-adjusted z-score": -0.307}
{"sequence": "ACAGCGCUCUCAAUCCCUUTT against GPR150", "median seed-adjusted z-score": -0.129}
{"sequence": "GGGCACGGGUGAUAUGAAUTT against CTDP1", "median seed-adjusted z-score": "-2.29 (active)"}
{"sequence": "GGAUUCAUCCGGUCCAGAUTT against PEX5L", "median seed-adjusted z-score": 0.0982}
{"sequence": "CGAGCAAUUUAGAGACUUATT against PCDHGA3", "median seed-adjusted z-score": 0.27}
{"sequence": "GCUCUACGCAAGGAGAUCATT against BATF", "median seed-adjusted z-score": -0.0501}
{"sequence": "GAGUUUAAUCUGAUUGAUATT against MOBKL1B", "median seed-adjusted z-score": 0.31}
{"sequence": "AAAUCUUCUUUCGACAACATT against RAB37", "median seed-adjusted z-score": 0.0678}
{"sequence": "CAACAACUGCUACCAAGAUTT against SLC6A4", "median seed-adjusted z-score": "1.43 (active)"}
{"sequence": "GGCUCAUAAUGGAGCAGGUTT against TIMM13", "median seed-adjusted z-score": -0.422}
{"sequence": "AGAGGUCUUCGACAAUAAATT against CD9", "median seed-adjusted z-score": "-1.02 (active)"}
{"sequence": "CUACCACAAUCAUCGAAAATT against FABP3", "median seed-adjusted z-score": -0.0786}
{"sequence": "CAAAGUAUCUGGAGAACCATT against KIF2C", "median seed-adjusted z-score": 0.0122}
{"sequence": "GCAGUAAUGUUGAUAUAGATT against VDAC3", "median seed-adjusted z-score": 0.646}
{"sequence": "GAGGUGAUCUUAGACCUGATT against QSOX2", "median seed-adjusted z-score": 0.498}
{"sequence": "GUUUGUGACUGUAACCAUUTT against CTBP1", "median seed-adjusted z-score": 0.105}
{"sequence": "CUCUACACCGUGUACAUCATT against CHRM4", "median seed-adjusted z-score": -0.856}
{"sequence": "CCUUUAUGCCUGAUCCUCATT against SULT1C3", "median seed-adjusted z-score": -0.731}
{"sequence": "CGGCACAUCCUGCUUUGUUTT against ZNF213", "median seed-adjusted z-score": "1.37 (active)"}
{"sequence": "ACCUGUUAAUGGCCUUUGUTT against SLC30A3", "median seed-adjusted z-score": "-1.26 (active)"}
{"sequence": "ACCGCACGAUGUUCAACUUTT against DNAJC30", "median seed-adjusted z-score": 0.329}
{"sequence": "CCCAGACUCUAGAUAGACATT against SULT1C3", "median seed-adjusted z-score": -0.731}
{"sequence": "CUACUAUUCAGAGACAACATT against GPR3", "median seed-adjusted z-score": 0}
{"sequence": "GAGAAUAUCUGGAACCAGUTT against BDKRB1", "median seed-adjusted z-score": 0.448}
{"sequence": "CAGUGAAAAGUGACGCGGATT against DZIP1", "median seed-adjusted z-score": -0.138}
{"sequence": "CCACCUUUGCAACGCGGAATT against TPSD1", "median seed-adjusted z-score": 0.0848}
{"sequence": "GACUCUAUGCUGAUAAUGATT against ADIPOQ", "median seed-adjusted z-score": 0.557}
{"sequence": "GAAUCUCUGUAGCCGAUGATT against CPA1", "median seed-adjusted z-score": -0.187}
{"sequence": "GCCCUGCGGUACAAUGUCATT against APOBEC2", "median seed-adjusted z-score": 0.232}
{"sequence": "GGAUCAAUACUCCAACAAATT against ZNF281", "median seed-adjusted z-score": "1.19 (active)"}
{"sequence": "GCCGGUAUGUGAAGGAGAATT against CLK3", "median seed-adjusted z-score": "-1.11 (active)"}
{"sequence": "GACUGGAGAUAUCAAGGAATT against SQLE", "median seed-adjusted z-score": "-1.14 (active)"}
{"sequence": "GCCCUCUGUUGGAUAUCUATT against AZIN1", "median seed-adjusted z-score": "-1.14 (active)"}
{"sequence": "GGACCCAAAUUCAGAAGAATT against ANKRA2", "median seed-adjusted z-score": "1.26 (active)"}
{"sequence": "GGCCUUUGGUGAAAACCGUTT against CLDN11", "median seed-adjusted z-score": 0.268}
{"sequence": "GCUUGACCCUUAGACGGAATT against LILRB3", "median seed-adjusted z-score": 0.0304}
{"sequence": "CUACAUCAAGAAGACAUAUTT against ABHD2", "median seed-adjusted z-score": "-1.21 (active)"}
{"sequence": "GGAUCUGCUUUCGAACCUATT against MBOAT1", "median seed-adjusted z-score": "-1.22 (active)"}
{"sequence": "GAAAUUGACAUGUUGGAUATT against ANXA4", "median seed-adjusted z-score": -0.0932}
{"sequence": "GCAUCGUCAAGGAUUGGAATT against ACTR1A", "median seed-adjusted z-score": "1.28 (active)"}
{"sequence": "GCAGCUCCAGUAACCUCAATT against ZNF683", "median seed-adjusted z-score": -0.452}
{"sequence": "GGCUGAAAACGGAGCACAATT against PCDHB16", "median seed-adjusted z-score": -0.523}
{"sequence": "CCUUCUACAACACCAAGAATT against AGPAT2", "median seed-adjusted z-score": 0.38}
{"sequence": "GUAUACCGAUUGAUAACCATT against BTAF1", "median seed-adjusted z-score": "-1.19 (active)"}
{"sequence": "GGAUGGCCAUUGAAGGGAUTT against ECHDC2", "median seed-adjusted z-score": -0.0827}
{"sequence": "GGUGGAACUUUUAAUCAAATT against GABPB2", "median seed-adjusted z-score": 0.441}
{"sequence": "CAUUCACUUUGACACCAUATT against HSD17B7", "median seed-adjusted z-score": 0.0836}
{"sequence": "GCCUUGUCGAAUUCUGUCATT against FOXO3", "median seed-adjusted z-score": -0.712}
{"sequence": "GGCUGUUCGAGUCCUGAAATT against FMO1", "median seed-adjusted z-score": 0.323}
{"sequence": "CGACAUGAUCUCCUACUCATT against ABLIM2", "median seed-adjusted z-score": -0.26}
{"sequence": "GCAUCCCUACGGUUGUUGATT against EIF2B4", "median seed-adjusted z-score": 0}
{"sequence": "CUACGACUUUUCCAAUAUATT against SLC6A4", "median seed-adjusted z-score": "1.43 (active)"}
{"sequence": "GAAGAACCCUGGUCUUUCATT against CARD14", "median seed-adjusted z-score": -0.104}
{"sequence": "CCUUCCCUCUACACCAUCATT against COPZ2", "median seed-adjusted z-score": "-1.23 (active)"}
{"sequence": "GGAGGAAACUUCAACUUGUTT against PHF20L1", "median seed-adjusted z-score": 0}
{"sequence": "GAUUUUGUGCGAUCCAUAATT against CBARA1", "median seed-adjusted z-score": -0.0426}
{"sequence": "GAUCUAUUCUUAAUGCCGATT against TFB1M", "median seed-adjusted z-score": 0.172}
{"sequence": "CCGAAGAAGCAAUAUCGAATT against CRKRS", "median seed-adjusted z-score": "-1.16 (active)"}
{"sequence": "GCUCGGUGGUUGAUAAUCATT against SLC22A10", "median seed-adjusted z-score": -0.0897}
{"sequence": "GAAGCUCUACUCACAGUUUTT against GSTM2", "median seed-adjusted z-score": -0.464}
{"sequence": "CCUCCUCUGCUUAUCGUAUTT against GLT8D1", "median seed-adjusted z-score": "1.22 (active)"}
{"sequence": "GUGGGAAAGUCUAUGGAAATT against KLF9", "median seed-adjusted z-score": 0.767}
{"sequence": "CUCCACUGCUUUUCCAAGATT against DBX2", "median seed-adjusted z-score": 0.244}
{"sequence": "ACAUCUCCGAAAUCGCCUATT against SLC2A8", "median seed-adjusted z-score": -0.105}
{"sequence": "CGCACGCUCUUCAAAUUCUTT against ADRA2A", "median seed-adjusted z-score": -0.65}
{"sequence": "GCUCUGUGCUCUCUAGUGATT against LEFTY1", "median seed-adjusted z-score": 0.383}
{"sequence": "GGAUAGUGAUGAUGUCUAUTT against GPR98", "median seed-adjusted z-score": -0.509}
{"sequence": "GGAUGAAGAACGAAUGGUATT against ENDOD1", "median seed-adjusted z-score": -0.138}
{"sequence": "CCUGCGUCUCUACAACUAUTT against AURKB", "median seed-adjusted z-score": 0.0901}
{"sequence": "CCGUAUGUUUUGCUGCAAATT against ABCC4", "median seed-adjusted z-score": "-1.66 (active)"}
{"sequence": "ACUGGGCUCUCUUUACCUATT against DBNL", "median seed-adjusted z-score": 0.398}
{"sequence": "CAUAGAAGCGGAUACUUAUTT against GALM", "median seed-adjusted z-score": -0.111}
{"sequence": "GAACUUUGUUACUAUCGAATT against PCDH9", "median seed-adjusted z-score": 0.165}
{"sequence": "GAACAUAUGUGAUGACCGUTT against CDH2", "median seed-adjusted z-score": -0.235}
{"sequence": "GCAGAUAAGAUCAAGAUCATT against SRPK3", "median seed-adjusted z-score": -0.643}
{"sequence": "GGCUGGUACCUGGAUGAGATT against FTCD", "median seed-adjusted z-score": -0.27}
{"sequence": "AGACGUACCGAGAGGAGUATT against PLA2G2F", "median seed-adjusted z-score": 0.508}
{"sequence": "AGCCUGUGAUGACUACAGATT against MGP", "median seed-adjusted z-score": -0.0854}
{"sequence": "CGAGGAUAUUGACUGGGUATT against PRKCZ", "median seed-adjusted z-score": -0.175}
{"sequence": "GGCAAGUUCUCCUUCGACATT against ALDH3B1", "median seed-adjusted z-score": 0.148}
{"sequence": "GGAAGACCUUACACGGUUATT against EIF3E", "median seed-adjusted z-score": 0.549}
{"sequence": "GCUCGGUCUGGUGAACUAATT against KLF3", "median seed-adjusted z-score": 0.628}
{"sequence": "GUUCAUCUUGAUUCACAAATT against NOC4L", "median seed-adjusted z-score": -0.315}
{"sequence": "GCAGCGACCUUUCAGAACATT against SALL1", "median seed-adjusted z-score": -0.526}
{"sequence": "GACUAGCUGCUGAUAAGAATT against CKAP5", "median seed-adjusted z-score": "-1.87 (active)"}
